# Data from PubChem BioAssay (NCATS).
# Records with an inconclusive call do not appear. Entries that show only a call come without a potency. Activity calls are given as the source filed them. Calls follow the shape of the full dose curve; tested in HEK293 reporter line.
# Experiment: qHTS for Inhibitors of the Functional Ribonucleoprotein Complex (vRNP) of Lassa (LASV) Arenavirus: Viability assay - alamar blue signal for LASV Primary Screen (AID 1347083)
# Details: cell viability, alamar blue fluorescence (LASV minigenome counter-screen); series mostly up to 57.5 µM
# Also: nearly all actives have a fitted effect of over 80% in size.
row,Compound,Potency
1,NS(=O)(=O)c1cc2c(cc1Cl)CN(C1CCCCC1)C2=O,inactive
2,Oc1ccc(C(O)CNCCCCCCNCC(O)c2ccc(O)c(O)c2)cc1O (stereo not drawn),inactive
3,O=C(O)Cc1ccc(CCNS(=O)(=O)c2ccc(Cl)cc2)cc1,inactive
4,O=C(NN1CCCC1)NS(=O)(=O)c1ccc(Cl)cc1,inactive
5,COc1cc(C(=O)NCCCCCC(=O)O)cc(OC)c1OC,inactive
6,c1ccc(CCNc2nc(-c3ccccc3)cs2)cc1,inactive
7,Cn1c(=O)c2c(ncn2C)n(C)c1=O,inactive
8,CN1[C@@H]2CC[C@H]1CC(OC(=O)c1c[nH]c3ccccc13)C2 (stereo partly drawn),inactive
9,CN(C)CCOC1=Cc2ccccc2Sc2ccc(Cl)cc21,inactive
10,CO/N=C(\C(=O)O)c1csc(NC(=O)CCl)n1,inactive
11,CCOC(=O)c1ccc(OC(=O)CCCCCN=C(N)N)cc1,inactive
12,CC(=O)OCC(=O)[C@@]1(O)CCC2C3CCC4=CC(=O)CC[C@]4(C)C3[C@@H](O)C[C@@]21C (stereo partly drawn),inactive
13,CCCCNc1ccc(C(=O)OCCN(C)C)cc1,inactive
14,Nc1c(CC(=O)O)cccc1C(=O)c1ccc(Br)cc1,inactive
15,NNC(=O)CP(=O)(c1ccccc1)c1ccccc1,inactive
16,CC(=O)OC/C=C(C)/C=C/C=C(C)/C=C/C1=C(C)CCCC1(C)C,inactive
17,c1ccc([C@H]2CN3CCSC3=N2)cc1,inactive
18,CCCCN(CCCC)CCC(O)c1cc2c(Cl)cc(Cl)cc2c2cc(C(F)(F)F)ccc12 (stereo not drawn),inactive
19,C=C(C)C(=O)OCC(O)CO (stereo not drawn),inactive
20,CCCCCCCCCCCCCCCCC(C(=O)O)C(O)(CC(=O)O)C(=O)O (stereo not drawn),inactive
21,CCn1cc(C(=O)O)c(=O)c2cc(F)c(N3CCNCC3)nc21,inactive

# Experiment: qHTS for Inhibitors of the Functional Ribonucleoprotein Complex (vRNP) of Lymphocytic Choriomeningitis Arenaviruses (LCMV): Viability assay - alamar blue signal for LCMV Primary Screen (AID 1347085)
# Details: alamar blue viability counter-screen, LCMV vRNP screen cells; series mostly up to 57.5 µM
row,Compound,Potency
1,COc1ccc(C(Cl)=C(c2ccc(OC)cc2)c2ccc(OC)cc2)cc1,inactive
2,NCc1ccccc1Sc1ccccc1CO,inactive
3,O=C(CCCN1CCN(c2ccccn2)CC1)c1ccc(F)cc1,inactive
4,CCN1CCN(c2cc(-c3ccc(F)cc3)c3c(n2)CCCCCC3)CC1,inactive
5,O=C1OC(c2ccc(O)cc2)(c2ccc(O)cc2)c2ccccc21,inactive
6,Clc1ccccc1-c1nc(-c2ccncc2)no1,inactive
7,NCCNC(=O)c1ccc(Cl)cn1,inactive
8,Oc1ccc(Cl)cc1Sc1cc(Cl)ccc1O,inactive
9,CCOC(=O)c1c(N)sc2c1CCN(Cc1ccccc1)C2,inactive
10,OC[C@H]1O[C@@H](O[C@@H]2[C@@H](CO)O[C@](O)(CO)[C@H]2O)[C@H](O)[C@@H](O)[C@H]1O,inactive
11,C[N+]12CCC(CC1)C(OC(=O)C(O)(c1ccccc1)c1ccccc1)C2 (stereo not drawn),inactive
12,COC1=C(OC)C(=O)C(CCCCCCCCCCO)=C(C)C1=O,inactive
13,O=C1NCN(c2ccccc2)C12CCN(CCCC(c1ccc(F)cc1)c1ccc(F)cc1)CC2,inactive
14,Cc1ccc(Cl)c(OCC(O)CNC(C)(C)C)c1 (stereo not drawn),inactive
15,Cc1c(Cn2ccnc2)c2ccccc2n1CCC(=O)O,inactive
16,Clc1ccc(Cn2c(CN3CCCC3)nc3ccccc32)cc1,inactive

row,Compound,Potency
1,COc1cc2c(cc1OC)-c1cc(=Nc3c(C)cc(C)cc3C)n(C)c(=O)n1CC2,inactive
2,CCCC(=O)O[C@]1(C(=O)CCl)[C@@H](C)C[C@H]2[C@@H]3CCC4=CC(=O)C=C[C@]4(C)[C@@]3(F)C(=O)C[C@@]21C,inactive
3,NS(=O)(=O)c1cc2c(cc1Cl)CN(C1CCCCC1)C2=O,inactive
4,Oc1ccc(C(O)CNCCCCCCNCC(O)c2ccc(O)c(O)c2)cc1O (stereo not drawn),inactive
5,O=C(O)Cc1ccc(CCNS(=O)(=O)c2ccc(Cl)cc2)cc1,inactive
6,O=C(NN1CCCC1)NS(=O)(=O)c1ccc(Cl)cc1,inactive
7,COc1cc(C(=O)NCCCCCC(=O)O)cc(OC)c1OC,inactive
8,c1ccc(CCNc2nc(-c3ccccc3)cs2)cc1,inactive
9,Cn1c(=O)c2c(ncn2C)n(C)c1=O,inactive
10,CN1[C@@H]2CC[C@H]1CC(OC(=O)c1c[nH]c3ccccc13)C2 (stereo partly drawn),inactive
11,CN(C)CCOC1=Cc2ccccc2Sc2ccc(Cl)cc21,inactive
12,CO/N=C(\C(=O)O)c1csc(NC(=O)CCl)n1,inactive
13,CCOC(=O)c1ccc(OC(=O)CCCCCN=C(N)N)cc1,inactive
14,CC(=O)OCC(=O)[C@@]1(O)CCC2C3CCC4=CC(=O)CC[C@]4(C)C3[C@@H](O)C[C@@]21C (stereo partly drawn),inactive
15,CCCCNc1ccc(C(=O)OCCN(C)C)cc1,inactive
16,Nc1c(CC(=O)O)cccc1C(=O)c1ccc(Br)cc1,inactive
